# Source: ChEMBL document CHEMBL3988442, “University of Dundee, Small-Polar-MMV Screening Library” (2021)
# For some of these results: Results with a measured potency or affinity are listed apart.
# Assays:
# Design in all cases: scale not given: direction of the effect not stated beside the values
# [1] = biological target: Protein translocase subunit SecA (Escherichia coli (strain K12)) (UniProt P10408); test: Assay to Identify E. coli SecA ATPase Inhibitors; assay type: functional; settings: 30 µM
# Chain of Protein translocase subunit SecA (Escherichia coli (strain K12)) (P10408 whole entry): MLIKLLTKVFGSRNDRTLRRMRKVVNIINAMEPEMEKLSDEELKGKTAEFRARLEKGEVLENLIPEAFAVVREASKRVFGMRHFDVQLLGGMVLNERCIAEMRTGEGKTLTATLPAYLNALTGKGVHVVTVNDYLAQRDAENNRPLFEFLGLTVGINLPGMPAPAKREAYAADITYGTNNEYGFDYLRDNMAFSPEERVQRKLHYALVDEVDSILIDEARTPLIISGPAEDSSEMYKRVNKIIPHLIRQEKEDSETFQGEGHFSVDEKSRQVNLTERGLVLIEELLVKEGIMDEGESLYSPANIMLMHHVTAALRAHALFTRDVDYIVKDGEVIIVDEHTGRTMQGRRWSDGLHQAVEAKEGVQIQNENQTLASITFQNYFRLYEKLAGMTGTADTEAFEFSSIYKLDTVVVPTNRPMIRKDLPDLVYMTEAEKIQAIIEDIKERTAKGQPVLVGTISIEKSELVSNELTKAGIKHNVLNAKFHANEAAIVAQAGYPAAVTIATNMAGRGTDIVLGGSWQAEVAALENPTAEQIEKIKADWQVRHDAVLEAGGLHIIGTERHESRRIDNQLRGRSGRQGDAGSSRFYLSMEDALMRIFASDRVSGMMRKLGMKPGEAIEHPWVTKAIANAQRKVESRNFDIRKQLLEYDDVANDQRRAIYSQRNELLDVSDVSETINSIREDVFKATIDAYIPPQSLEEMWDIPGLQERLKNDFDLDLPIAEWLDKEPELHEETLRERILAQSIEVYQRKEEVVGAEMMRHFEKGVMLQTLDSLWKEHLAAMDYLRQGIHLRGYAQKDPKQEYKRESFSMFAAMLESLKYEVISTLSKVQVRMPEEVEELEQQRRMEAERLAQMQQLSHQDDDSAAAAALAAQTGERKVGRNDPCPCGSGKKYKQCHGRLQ
# [2] = biological target: T1, Ubiquitin-activating enzyme e1, putative (Leishmania donovani (strain BPK282A1)) (UniProt E9BSI1); test: Leishmania donovani Ubiquitin Activating Enzyme (LdE1); assay type: functional; settings: 30 µM
# T1 sequence (whole entry): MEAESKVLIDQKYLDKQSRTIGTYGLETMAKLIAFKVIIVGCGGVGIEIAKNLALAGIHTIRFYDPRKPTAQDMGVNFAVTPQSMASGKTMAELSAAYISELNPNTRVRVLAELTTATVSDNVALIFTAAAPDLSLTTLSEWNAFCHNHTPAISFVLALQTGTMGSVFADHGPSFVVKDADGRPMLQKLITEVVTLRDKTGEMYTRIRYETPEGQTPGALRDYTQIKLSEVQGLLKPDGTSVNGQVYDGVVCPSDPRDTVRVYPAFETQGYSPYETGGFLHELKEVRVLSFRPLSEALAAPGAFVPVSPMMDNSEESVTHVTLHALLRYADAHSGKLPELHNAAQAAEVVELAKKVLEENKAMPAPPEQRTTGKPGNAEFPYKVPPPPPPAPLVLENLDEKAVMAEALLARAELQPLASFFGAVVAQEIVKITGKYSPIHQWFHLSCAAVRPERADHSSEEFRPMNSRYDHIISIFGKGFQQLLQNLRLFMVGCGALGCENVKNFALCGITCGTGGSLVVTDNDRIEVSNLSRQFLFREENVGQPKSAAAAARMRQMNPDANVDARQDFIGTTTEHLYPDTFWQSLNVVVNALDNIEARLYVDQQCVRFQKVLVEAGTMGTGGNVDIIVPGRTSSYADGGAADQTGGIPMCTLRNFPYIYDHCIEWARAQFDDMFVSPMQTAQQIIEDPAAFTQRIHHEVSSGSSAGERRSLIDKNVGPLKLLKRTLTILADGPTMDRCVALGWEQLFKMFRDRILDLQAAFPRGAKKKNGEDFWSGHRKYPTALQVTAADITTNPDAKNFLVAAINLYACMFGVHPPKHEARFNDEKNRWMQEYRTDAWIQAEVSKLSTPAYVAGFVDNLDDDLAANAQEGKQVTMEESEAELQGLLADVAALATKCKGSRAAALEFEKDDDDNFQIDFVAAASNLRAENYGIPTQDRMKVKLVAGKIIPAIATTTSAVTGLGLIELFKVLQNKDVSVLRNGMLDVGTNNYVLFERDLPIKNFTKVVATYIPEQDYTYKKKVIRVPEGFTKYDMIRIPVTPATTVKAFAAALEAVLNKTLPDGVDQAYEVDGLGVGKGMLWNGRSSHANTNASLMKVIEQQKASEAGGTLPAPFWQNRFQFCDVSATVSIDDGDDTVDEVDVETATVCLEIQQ
# [3] = biological target: Sialic acid-binding Ig-like lectin 9 (Homo sapiens) (UniProt Q9Y336); test: Hs-Siglec9 ALPHAscreen SOP 20170721; settings: 10 µM
# Chain of Sialic acid-binding Ig-like lectin 9 (Homo sapiens) (Q9Y336 whole entry): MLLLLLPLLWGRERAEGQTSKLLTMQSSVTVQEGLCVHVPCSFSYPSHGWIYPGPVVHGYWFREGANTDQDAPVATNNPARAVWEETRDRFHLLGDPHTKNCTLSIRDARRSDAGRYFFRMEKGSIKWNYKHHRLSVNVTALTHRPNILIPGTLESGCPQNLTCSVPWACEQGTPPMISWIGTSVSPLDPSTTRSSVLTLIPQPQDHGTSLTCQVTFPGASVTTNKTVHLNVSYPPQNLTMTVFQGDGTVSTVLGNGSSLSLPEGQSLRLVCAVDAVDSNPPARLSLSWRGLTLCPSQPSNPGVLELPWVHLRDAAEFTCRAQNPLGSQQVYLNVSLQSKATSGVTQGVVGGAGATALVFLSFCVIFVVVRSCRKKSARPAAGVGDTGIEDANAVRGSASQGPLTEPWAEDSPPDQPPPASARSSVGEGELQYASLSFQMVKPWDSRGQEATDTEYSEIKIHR
# Trypanosoma cruzi = test: Trypanosoma cruzi phosphomannomutase and mannose-1-phosphate guanylyltransferase assay; assay type: functional; settings: 10 µM
# [4] = biological target: T2, Arginase-2, mitochondrial (Homo sapiens) (UniProt P78540); test: in vitro enzyme assay to detect the production of urea directly proportional to the activity of Arginase II; assay type: functional; settings: 33.3 µM; note: in the data most compounds retested in dose-response had high values
# T2 sequence (whole entry): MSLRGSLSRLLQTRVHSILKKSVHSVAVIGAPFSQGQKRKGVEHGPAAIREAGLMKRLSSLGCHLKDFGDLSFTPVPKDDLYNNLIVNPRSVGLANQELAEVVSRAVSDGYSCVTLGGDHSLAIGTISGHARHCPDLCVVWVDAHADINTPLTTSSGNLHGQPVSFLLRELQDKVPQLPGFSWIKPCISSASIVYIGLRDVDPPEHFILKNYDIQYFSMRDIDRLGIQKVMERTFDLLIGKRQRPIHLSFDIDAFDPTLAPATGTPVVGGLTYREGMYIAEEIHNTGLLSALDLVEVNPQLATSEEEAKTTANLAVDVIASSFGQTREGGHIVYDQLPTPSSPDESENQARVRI
# [5] = biological target: T3, Proteasome subunit beta (Trypanosoma cruzi) (UniProt O96673); test: Trypanosoma cruzi proteasome chymotrypsin-like activity (TcProtChymo) assay.; note: in the data most compounds retested in dose-response had high values; assay type: functional; settings: 9.37 µM
# T3 sequence (whole entry): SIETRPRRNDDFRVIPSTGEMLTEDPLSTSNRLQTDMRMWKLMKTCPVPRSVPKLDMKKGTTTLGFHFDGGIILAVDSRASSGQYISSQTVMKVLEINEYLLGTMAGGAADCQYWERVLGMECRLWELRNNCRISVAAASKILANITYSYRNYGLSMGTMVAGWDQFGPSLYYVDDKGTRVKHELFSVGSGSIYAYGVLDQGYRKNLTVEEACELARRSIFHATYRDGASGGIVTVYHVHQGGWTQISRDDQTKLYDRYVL
# Homo sapiens = organism: Homo sapiens; test: To identify inhibition of the IFN signalling (Jak-Stat) pathway via expression of an eGFP reporter gene under the control of an IFN-stimulated response element (ISRE) containing MxA promoter.; assay type: functional; settings: 30 µM
# [6] = biological target: T4, Tyrosyl-tRNA synthetase, putative (Trypanosoma cruzi (strain CL Brener)) (UniProt Q4DSP6); test: Trypanosoma cruzi tyrosyl tRNA synthetase (TcYRS) _High Tyrosine SOP; assay type: functional; settings: 30 µM; note: in the data most compounds retested in dose-response had high values
# T4 sequence (whole entry): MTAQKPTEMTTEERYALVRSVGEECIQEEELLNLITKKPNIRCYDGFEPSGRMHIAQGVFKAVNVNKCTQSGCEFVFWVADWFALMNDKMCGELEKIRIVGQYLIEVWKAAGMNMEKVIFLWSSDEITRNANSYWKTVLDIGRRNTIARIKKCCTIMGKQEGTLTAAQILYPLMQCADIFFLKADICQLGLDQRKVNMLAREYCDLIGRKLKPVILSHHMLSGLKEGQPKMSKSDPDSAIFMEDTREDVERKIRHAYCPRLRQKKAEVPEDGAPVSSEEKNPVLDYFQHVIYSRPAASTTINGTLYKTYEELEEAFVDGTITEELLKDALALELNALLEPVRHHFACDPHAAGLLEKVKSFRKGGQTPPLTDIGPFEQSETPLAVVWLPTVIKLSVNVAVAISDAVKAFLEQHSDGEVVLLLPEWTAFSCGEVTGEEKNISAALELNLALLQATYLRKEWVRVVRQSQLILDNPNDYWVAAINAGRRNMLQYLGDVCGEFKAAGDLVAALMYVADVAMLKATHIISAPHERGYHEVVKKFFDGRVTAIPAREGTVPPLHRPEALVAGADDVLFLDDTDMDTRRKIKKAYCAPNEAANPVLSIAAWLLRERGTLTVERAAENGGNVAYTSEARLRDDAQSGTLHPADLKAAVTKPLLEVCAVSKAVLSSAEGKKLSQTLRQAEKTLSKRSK
# [7] = biological target: T4, Tyrosyl-tRNA synthetase, putative (Trypanosoma cruzi (strain CL Brener)); test: Trypanosoma cruzi tyrosyl tRNA synthetase (TcYRS) SOP; assay type: functional; settings: 30 µM
# [8] = biological target: Chromo domain-containing protein 1 (Saccharomyces cerevisiae (strain ATCC 204508 / S288c) (Baker's yeast)) (UniProt P32657); test: ScCHD-1 Enzyme Inhibition Assay; assay type: functional; settings: 30 µM; note: in the data most compounds retested in dose-response had high values
# Chain of Chromo domain-containing protein 1 (Saccharomyces cerevisiae (strain ATCC 204508 / S288c) (Baker's yeast)) (P32657 whole entry, the tested form may be a part): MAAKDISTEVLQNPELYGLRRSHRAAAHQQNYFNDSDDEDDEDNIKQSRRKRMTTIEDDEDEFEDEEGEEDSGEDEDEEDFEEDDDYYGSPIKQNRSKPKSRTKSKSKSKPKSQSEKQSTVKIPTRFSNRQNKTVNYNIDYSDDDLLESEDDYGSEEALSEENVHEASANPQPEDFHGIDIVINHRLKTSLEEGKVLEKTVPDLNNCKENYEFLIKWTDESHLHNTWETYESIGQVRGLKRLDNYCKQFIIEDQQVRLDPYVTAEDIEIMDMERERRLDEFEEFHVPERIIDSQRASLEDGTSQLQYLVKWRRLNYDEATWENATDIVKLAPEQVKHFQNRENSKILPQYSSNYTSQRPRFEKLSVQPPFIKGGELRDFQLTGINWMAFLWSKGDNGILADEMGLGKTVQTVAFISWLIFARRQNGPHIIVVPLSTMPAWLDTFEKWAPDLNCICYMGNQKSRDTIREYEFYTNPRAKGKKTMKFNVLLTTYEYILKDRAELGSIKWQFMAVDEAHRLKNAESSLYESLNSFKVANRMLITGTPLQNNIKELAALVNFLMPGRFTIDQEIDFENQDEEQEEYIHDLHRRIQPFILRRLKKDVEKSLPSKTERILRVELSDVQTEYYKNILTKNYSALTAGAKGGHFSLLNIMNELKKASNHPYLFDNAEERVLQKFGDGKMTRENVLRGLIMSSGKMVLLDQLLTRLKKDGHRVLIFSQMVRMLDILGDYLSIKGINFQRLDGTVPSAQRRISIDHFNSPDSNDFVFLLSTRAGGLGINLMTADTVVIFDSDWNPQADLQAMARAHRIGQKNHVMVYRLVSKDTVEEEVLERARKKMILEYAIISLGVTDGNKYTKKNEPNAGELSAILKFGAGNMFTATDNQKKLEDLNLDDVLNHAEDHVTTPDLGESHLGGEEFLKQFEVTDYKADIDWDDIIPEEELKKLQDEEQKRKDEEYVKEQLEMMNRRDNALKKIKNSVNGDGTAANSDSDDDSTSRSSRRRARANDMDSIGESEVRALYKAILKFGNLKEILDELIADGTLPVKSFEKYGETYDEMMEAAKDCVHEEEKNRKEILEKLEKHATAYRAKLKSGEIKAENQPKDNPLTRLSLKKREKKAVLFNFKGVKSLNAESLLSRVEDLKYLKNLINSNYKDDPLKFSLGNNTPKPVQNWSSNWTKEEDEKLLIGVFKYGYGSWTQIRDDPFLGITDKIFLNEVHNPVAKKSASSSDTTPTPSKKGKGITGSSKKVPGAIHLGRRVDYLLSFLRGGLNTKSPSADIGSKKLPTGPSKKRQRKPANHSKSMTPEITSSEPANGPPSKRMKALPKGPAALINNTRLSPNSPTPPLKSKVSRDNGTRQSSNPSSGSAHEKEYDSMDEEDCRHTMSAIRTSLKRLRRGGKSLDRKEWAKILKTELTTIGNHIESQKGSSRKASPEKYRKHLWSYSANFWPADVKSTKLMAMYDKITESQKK
SMILES,Percent Effect [1],Percent Effect [2],Percent Effect [3],Percent Effect (Trypanosoma cruzi),Percent Effect [4],Percent Effect [5],Percent Effect (Homo sapiens),Percent Effect [6],Percent Effect [7],Percent Effect [8]
O=C(Cc1cccnc1)N1CCC(OCc2ccccc2)CC1,-7.08%,-8.11%,3%,-2.42%,-0.35%,13.2%,24.2%,6.92%,19.5%,101%
Cc1ccc(C(O)CNCCn2cccn2)cc1C (stereo not given),-4.43%,2.67%,5.78%,0.803%,1.33%,2.97%,4.85%,3.68%,7.69%,-8.09%
COCCC(=O)N1C[C@H]2CN(Cc3cccc(C)n3)C(=O)[C@H]2C1,-1.95%,3.9%,-4.82%,-0.563%,2.74%,0.0858%,-13.5%,7.73%,7.5%,-4.73%
c1ccc(-c2nc(CN3CCOC(Cn4cccn4)C3)no2)cc1 (stereo not given),-2.84%,2.67%,-2.67%,-3.01%,4.43%,7.38%,4.88%,5.79%,12.8%,-6.08%
COc1ccc(CN2CCN(C(C)c3nc(C4CC4)no3)CC2)cc1 (stereo not given),-1.5%,12.8%,2.49%,3.29%,-9.43%,7.76%,26.9%,3.35%,10.8%,-7.9%
Cn1nc2c(cc1=O)CN(Cc1nnc(C3CC3)o1)CC2,-3.12%,51.3%,-13.6%,-6.29%,0.41%,6.91%,36.5%,-11%,-6.02%,-6.1%
COCc1ncc(CN2CCC(Oc3ccccc3OC)CC2)cn1,-4.09%,2.7%,1.93%,-3.59%,3.85%,9.59%,1.55%,5.85%,14.6%,-3.8%
O=C(CCN1CCCN(c2nccs2)CC1)Nc1ccccc1,-2.89%,10.7%,-7.96%,-4.82%,-5.76%,13.2%,17.4%,-0.526%,-5.13%,-12%
Cc1ccc(NC(=O)C2CSCN2C(=O)c2cnccn2)c(C)c1 (stereo not given),-4.93%,7.69%,-2.1%,-4.6%,6.15%,1.11%,26.2%,3.35%,10.8%,-1.89%
Cc1nc[nH]c1CN1CCN(C(=O)CCC(F)(F)F)[C@H]2CS(=O)(=O)C[C@H]21,-7.21%,2.7%,12%,7.66%,14.3%,15.1%,11.2%,7.98%,12.2%,-1.8%
COc1ccc(CNCC2CCN(CC(C)O)CC2)c2ccccc12 (stereo not given),-1.39%,-10.3%,5.63%,5.73%,6.97%,0.939%,31.9%,4.31%,18.1%,-4.71%
CCNC(=O)CCN1CCC(c2cc(N3CCOCC3)nc(C)n2)CC1,-3.37%,5.41%,12.8%,5.92%,16.4%,6.51%,17.2%,2.66%,9.76%,98.8%
Cc1nc(-c2cccc(C(=O)O)c2)cc(C2CCN(C(C)C)C2)n1 (stereo not given),-2.85%,6.67%,1.03%,-1.18%,4.87%,9.69%,1.3%,6.35%,17.5%,-15.1%
CCc1nc(C2CCCN2C(=O)c2cc(C3CC3)[nH]n2)no1 (stereo not given),-3.71%,5.33%,-4.76%,-5.02%,1.77%,-1.44%,12.6%,3.68%,5.13%,-6.15%
CC(C)n1ccnc1C1CCN(C(=O)c2cc[nH]n2)CC1,-1.49%,8.11%,10.9%,5.53%,14.3%,13.2%,31.6%,7.98%,19.5%,-4.41%
CCOCC1CN(Cc2cnn(C)c2)Cc2nn(C)cc21 (stereo not given),0.939%,-3.9%,-4.11%,-5.36%,0.81%,10.2%,4.03%,-1.58%,0%,2.52%
CC(C)(C)c1cn2nc(N3CCCC3Cn3cncn3)sc2n1 (stereo not given),0.788%,17.9%,-6.25%,2.72%,6.15%,17.1%,12.8%,3.35%,20.5%,-6.04%
COc1ccc(C2CC(=O)Nc3c2cnn3C)cc1 (stereo not given),-6.08%,2.7%,-3.92%,-9.99%,-5.94%,8.39%,39.8%,-0.532%,4.88%,-3.56%
Cc1ccc(N2CCC3(CCN(C(N)=O)CC3)CC2)nn1,-4.59%,1.3%,-5.12%,-8.47%,3.64%,13.5%,5.72%,1.58%,0%,-0.155%
